A selection: hits, their analogues and other compounds. The true share with any hit is near 3.7%.
PfHsp90 yeast 2: growth inhibition of PfHsp90-expressing yeast, primary screen, antimalarial PfHsp90 inhibitor project, S. cerevisiae, BacTiter-Glo luminescence, single point, set 2 | BacTiter-Glo ATP, 48 h; yeast lacking PDR1 and PDR3 efflux regulators | inhibition, % at 9.4 µM | 310,000 tested, 0.32% active | AID 504621, 2011;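 active = every replicate shows inhibition above about 80%, whatever the replicate mean, limit read from the data; inconclusive = mean inhibition reaches the set limit but some replicate falls short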;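 note: 0% = DMSO neutral controls and 100% = 20 µM radicicol positive controls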
TIM10 inh: growth inhibitors of isogenic TIM10 control yeast, primary screen, counter-screen for tim10-1 yeast inhibitor project, luminescence, uHTS; AID 463195, 2010; 330,000 tested, 1.4% active; S. cerevisiae TIM10 strain growth, BacTiter-Glo luminescence, 24 h; inhibition, % at 10 µM;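 active = inhibition of 40% or more at the single tested concentration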;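 note: wild-type TIM10 isogenic control strain grown at permissive 25 °C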
V-ATPase pHluor: regulators of yeast V-ATPase proton pumping, primary screen, pHLuorin cytosolic pH fluorescence; 350,000 tested, 0.37% active; S. cerevisiae; response, % at 10 µM; in the data active = response mostly above about 7.3%, no sharp cut-off; inactive = mostly below about 5.4%; note: actives read high
tim10-1 inh: growth inhibitors of tim10-1 mutant yeast, primary screen, luminescence, uHTS; S. cerevisiae tim10-1 ts strain growth, BacTiter-Glo, 24 h; inhibition, % at 20 µM; 330,000 tested, 2.2% active;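 active = inhibition of at least 40%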;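 note: mutant grown at 25 °C; 0% = DMSO wells with yeast and 100% = wells holding no yeast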
tim23-1 inh: growth inhibitors of tim23-1 mutant yeast, primary screen, luminescence, uHTS; S. cerevisiae tim23-1 growth, BacTiter-Glo luminescence, 24 h; inhibition, % at 20 µM; 330,000 tested, 1.3% active;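 active = growth inhibition of the mutant yeast at or above 50%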;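 note: temperature-sensitive mutant grown at 25 °C; plate controls were DMSO-treated mutant yeast for no effect and medium wells lacking yeast for full effect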
TIM10 conf: growth inhibitors of wild-type TIM10 yeast, confirmation, counter-screen for tim10-1 synthetic lethality project, single concentration, luminescence, S. cerevisiae. AID 463215, 2010. S. cerevisiae tim10 strain growth, BacTiter-Glo luminescence, 24 h. 4,600 tested, 63% active. shares compounds with TIM10 inh. inhibition, % at 10 µM;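 active = inhibition of yeast growth at or above a set limit in either of two replicates at 10 µM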;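 note: this counterscreen used the strain with wild-type TIM10; 0% = yeast with DMSO and 100% = medium wells lacking yeast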
tim23-1 conf: tim23-1 mutant yeast growth inhibitors, confirmation, luminescence, single concentration; shares compounds with tim23-1 inh; 4,400 tested, 83% active; S. cerevisiae tim23-1 growth, BacTiter-Glo luminescence, 24 h; inhibition, % at 20 µM;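 active = inhibition above about 39% in either of two replicate wells at 20 µM, limit read from the data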;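 note: temperature-sensitive tim23-1 mutant grown at 25 °C; 0% = DMSO wells with yeast and 100% = medium wells without yeast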
* hit, by the source's call.

Screening COc1ccc(CN=C2NN=C(c3ccc(Cl)cc3)CS2)cc1 returned PfHsp90 yeast 2 20, TIM10 inh 46*, V-ATPase pHluor 3, tim10-1 inh 14, tim23-1 inh 65*, TIM10 conf 31* and tim23-1 conf 68*.
`COc1ccc(C(=O)Nc2ccccc2)cc1NC(=O)c1cccs1` gave PfHsp90 yeast 2 3, TIM10 inh 54*, V-ATPase pHluor 0, tim10-1 inh 18, tim23-1 inh 51*, TIM10 conf 45* and tim23-1 conf 74*.
CN1/C(=C\C(=O)CSc2cccc[n+]2[O-])C(C)(C)c2ccccc21 was read as PfHsp90 yeast 2 12, TIM10 inh 41*, V-ATPase pHluor -1, tim10-1 inh 32, tim23-1 inh 65*, TIM10 conf -6 and tim23-1 conf 78*.
`COc1cc(C(F)(F)F)c(C(=O)NCc2cccc(Cl)c2)cn1` gave PfHsp90 yeast 2 16, TIM10 inh 0, V-ATPase pHluor 1, tim10-1 inh 14 and tim23-1 inh 22.
`CCN(CC)CCNC(=O)c1ccc2c(c1NCCO)C(=O)c1ccccc1C2=O` gave TIM10 inh 43*, tim10-1 inh 29, tim23-1 inh 70*, TIM10 conf 48* and tim23-1 conf 60*.
`COc1ccc(-c2cc(=O)c3ccccc3s2)cc1` gave PfHsp90 yeast 2 11, TIM10 inh 42*, V-ATPase pHluor 2, tim10-1 inh 29, tim23-1 inh 52*, TIM10 conf 44* and tim23-1 conf 54*.
Screening Cn1c(/C(C#N)=C/c2ccncc2)nc2ccccc21 returned PfHsp90 yeast 2 -25, TIM10 inh 46*, V-ATPase pHluor 1, tim10-1 inh 35, tim23-1 inh 68*, TIM10 conf 19 and tim23-1 conf 63*.
CC(NC(=O)c1ccc([N+](=O)[O-])o1)C12CC3CC(CC(C3)C1)C2 (stereo not given) was read as PfHsp90 yeast 2 -22, TIM10 inh 45*, V-ATPase pHluor -1, tim10-1 inh -6, tim23-1 inh 61*, TIM10 conf 59* and tim23-1 conf -5.
CSC[C@H]1CN(CCc2ccccc2)C(=O)[C@@H]1CC(=O)Nc1ccc(Br)cc1 was read as V-ATPase pHluor -2.
For Cc1ccc(CNS(=O)(=O)c2ccc(CN3C(=O)c4cccnc4C3=O)cc2)o1 the results were PfHsp90 yeast 2 13, TIM10 inh 4, V-ATPase pHluor 4, tim10-1 inh -5 and tim23-1 inh -1.
CC(OC(=O)Cn1cnc2c1c(=O)n(C)c(=O)n2C)C(=O)c1ccccc1 (stereo not given) was read as TIM10 inh -5, V-ATPase pHluor -2, tim10-1 inh -1 and tim23-1 inh -5.
O=C(NCCc1cnn(-c2ccccc2)c1)c1cc(COc2c(F)cccc2F)on1 was read as PfHsp90 yeast 2 4, TIM10 inh 68*, V-ATPase pHluor -3, tim10-1 inh 29, tim23-1 inh 52*, TIM10 conf 53* and tim23-1 conf 68*.
Screening O=C(N/N=C/c1ccccc1O)c1cccc2ccccc12 returned PfHsp90 yeast 2 -15, TIM10 inh 41*, V-ATPase pHluor -2, tim10-1 inh -13, tim23-1 inh 66*, TIM10 conf 21 and tim23-1 conf 39.
For O=C1C=CC2C(c3ccc4c(c3)OCO4)CC1N2Cc1ccccc1 (stereo not given) the results were PfHsp90 yeast 2 -8, TIM10 inh 44*, V-ATPase pHluor 0, tim10-1 inh 23, tim23-1 inh 58*, TIM10 conf 51* and tim23-1 conf 47*.
`Cc1cccc(OCc2nnc(SCC(=O)N3c4ccccc4CC3C)n2C)c1C` (stereo not given) gave PfHsp90 yeast 2 -20, TIM10 inh 44*, V-ATPase pHluor -4, tim10-1 inh 39, tim23-1 inh 54*, TIM10 conf -2 and tim23-1 conf 42*.
Screening COc1ccc(C(=O)NN)cc1COc1ccc(Br)cc1 returned PfHsp90 yeast 2 8, TIM10 inh 47*, V-ATPase pHluor 2, tim10-1 inh 31, tim23-1 inh 61*, TIM10 conf 40* and tim23-1 conf 43*.
`Cc1ccc(C(=O)COC(=O)c2cn3ccccc3n2)cc1` gave PfHsp90 yeast 2 0, TIM10 inh 48*, V-ATPase pHluor -3, tim10-1 inh 20, tim23-1 inh 57*, TIM10 conf 42* and tim23-1 conf 69*.
Cc1cccn2c(NC(=O)c3ccccc3F)c(-c3ccccc3)nc12 was read as PfHsp90 yeast 2 0, TIM10 inh 27, V-ATPase pHluor -2, tim10-1 inh 25 and tim23-1 inh 36.
Screening CS(=O)(=O)c1ccc(S(=O)CC(=O)OCc2ccccc2)c([N+](=O)[O-])c1 (stereo not given) returned PfHsp90 yeast 2 -18 and V-ATPase pHluor 2.
NS(=O)(=O)c1ccc(N2N=C(c3ccccc3)CC2c2ccccc2Br)cc1 (stereo not given) was read as PfHsp90 yeast 2 -46, TIM10 inh 1, V-ATPase pHluor 1, tim10-1 inh 34 and tim23-1 inh 43.
Screening COc1ccc(C#Cc2c(-c3ccccc3)n(-c3ccccc3)c3ccc(CO)cc23)cc1 returned PfHsp90 yeast 2 -21, TIM10 inh 7, V-ATPase pHluor 0, tim10-1 inh 13 and tim23-1 inh 5.
`Cc1cc(C(=O)N2CCCC(N3CCN(Cc4ccc5c(c4)OCO5)CC3)C2)n[nH]1` (stereo not given) gave PfHsp90 yeast 2 20, TIM10 inh 0, V-ATPase pHluor 4, tim10-1 inh 16 and tim23-1 inh 3.
For Oc1ccc(CN2CCN(Cc3ccccc3)CC2)c2cccnc12 the results were TIM10 inh 17, V-ATPase pHluor -1, tim10-1 inh 21 and tim23-1 inh -40.
`COc1cc(OC)cc(C(=O)N[C@H](C(=O)OCC(=O)c2ccc(C)c([N+](=O)[O-])c2)C(C)C)c1` gave PfHsp90 yeast 2 -45, TIM10 inh 4, V-ATPase pHluor 4, tim10-1 inh 12 and tim23-1 inh 21.
Screening COCC(=O)Nc1cc(C(=O)Nc2ccccc2)ccc1Cl returned TIM10 inh 42*, tim10-1 inh 31, tim23-1 inh 54*, TIM10 conf 47* and tim23-1 conf 71*.
For Oc1cccc(Nc2nc(-c3ccccc3)nc3ccccc23)c1 the results were PfHsp90 yeast 2 -9, TIM10 inh 59*, V-ATPase pHluor 0, tim10-1 inh 21, tim23-1 inh 82*, TIM10 conf 56* and tim23-1 conf 54*.

Assay outcomes deposited in PubChem by several laboratories.
